In the library only some 19% were active in any assay of this set; here they are far more common.
TDP1 inh – blocks human tyrosyl-DNA phosphodiesterase 1. Q9NUW8. recombinant TDP1, AlphaScreen DNA substrate cleavage. Potency, µM (series often up to 130 µM), for the others: at the highest dose activity change, negative = inhibition, actives largely listed as inhibitors. 350,000 compounds, 0.28% hits. AID 485290; note: nearly all actives have a fitted effect of over 40% in size
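AlphaScreen read-out: signal falls as enzyme removes the 3' tyrosine-FITC from a 5'-biotinylated DNA oligo (15 nM, 5 min, RT). Enzyme was E. coli-made recombinant Tdp1 at 1 nM, exposed to compound for 15 min beforehand; beads 10 ug/ml, 10 min.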
DT40 TDP1 no CPT – qHTS for Inhibitors of human tyrosyl-DNA phosphodiesterase 1 (TDP1): qHTS in cells in absence of CPT; DT40 Tdp1-/- hTDP1 cells, no CPT, ATP luminescence, 48 h; Potency, µM (series often up to 46.2 µM), inactives show at the highest dose activity change, negative = growth inhibition, actives largely listed as inhibitors; 420,000 compounds, 15% hits; note: nearly all actives have a fitted effect of over 55% in size
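Chicken DT40 Tdp1-/- cells stably complemented with human TDP1 were seeded at 400 cells/well with DMSO in place of 20 nM camptothecin. After compound pinning, cells grew at least 48 hr at 37 °C; viability read by CellTiter-Glo luminescence.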
Gal4-VP16 FLuc – Gal4-VP16 reporter inhibition counter-screen; Drosophila S2 Gal4-VP16 UAS-luciferase, luminescence, 20 h; Potency, µM (highest dose often 53.6 µM), for the others: top-dose activity, negative = inhibition, most hits filed as inhibitors; 310,000 compounds, 3.5% hits;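 note: Gal4-VP16 expression switched on by copper sulfate through the metallothionein promoter; nearly all actives have a fitted effect of over 50% in size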
DT40 TDP1 CPT – growth inhibition of DT40 Tdp1-/-;hTDP1 cells with camptothecin (screen for TDP1 inhibitors); Potency, µM (doses to about 46.2 µM), without a hit: at the top dose activity change, negative = growth inhibition, usual class: inhibitors; chicken DT40 Tdp1-/-;hTDP1 cells + 20 nM CPT, ATP luminescence, 48 h; 420,000 compounds, 12% hits; note: nearly all actives have a fitted effect of over 55% in size
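Chicken DT40 Tdp1-/- cells stably complemented with human TDP1 were seeded at 400 cells/well in medium containing 20 nM camptothecin, exposed to pin-transferred compounds, and grown at 37 °C for at least 48 hr. Viability was read as ATP luminescence.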
RORgamma inh – inhibitors of mouse ROR gamma transcriptional activity; P51450; Drosophila S2 Gal4-RORgamma UAS-luciferase reporter, 20 h; Potency, µM (highest dose often 53.6 µM), for inactives: at the top dose activity change, negative = inhibition, usual class: inhibitors; 310,000 compounds, 5.4% hits; AID 2551; note: nearly all actives have a fitted effect of over 60% in size
Target sequence (P51450 whole entry, looked up, the tested form may be a part): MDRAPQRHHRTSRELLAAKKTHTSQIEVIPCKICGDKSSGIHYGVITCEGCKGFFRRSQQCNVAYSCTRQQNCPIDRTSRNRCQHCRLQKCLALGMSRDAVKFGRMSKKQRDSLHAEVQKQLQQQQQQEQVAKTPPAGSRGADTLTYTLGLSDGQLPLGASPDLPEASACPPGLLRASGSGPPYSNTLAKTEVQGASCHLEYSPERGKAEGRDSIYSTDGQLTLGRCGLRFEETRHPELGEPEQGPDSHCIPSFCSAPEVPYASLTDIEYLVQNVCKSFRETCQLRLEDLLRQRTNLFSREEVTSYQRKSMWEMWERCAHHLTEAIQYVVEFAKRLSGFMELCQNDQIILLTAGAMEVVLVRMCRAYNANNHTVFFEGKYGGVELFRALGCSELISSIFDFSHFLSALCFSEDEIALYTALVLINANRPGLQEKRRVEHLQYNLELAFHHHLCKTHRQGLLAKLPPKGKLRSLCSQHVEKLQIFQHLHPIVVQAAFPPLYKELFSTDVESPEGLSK
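ROR gamma transcriptional activity was tracked as Gal4-UAS luciferase output in stably transfected Drosophila Schneider cells, with compound added 1 hr before 700 uM copper sulfate induction and a 20 hr ambient-temperature incubation.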
Active calls of the source: *; ? = inconclusive; nt = no result shown; [ ] = remark or other dose. Calls come from the whole dose curve; as a rule, active = well fitted curve in the direction sought with a large enough effect; inconclusive = small, poorly fitted or top-dose-only effect, or another doubt; inactive = no such curve, though single readings can be large; an effect the other way counts as inactive or inconclusive. % is set by controls: 0 for no effect and ±100 for the full control effect; potency is the fitted concentration of half-maximal effect.

SMILES | TDP1 inh | DT40 TDP1 no CPT | Gal4-VP16 FLuc | DT40 TDP1 CPT | RORgamma inh
COc1cccc(-c2nc3cc(SC)ccc3cc2CN(C(=O)c2csc(C)n2)C2CC2)c1 | nt | ? | nt | -15%[9.04 µM] | nt
CCCCn1c(N)c(N(C)C(=O)c2cc3c(F)cccc3s2)c(=O)[nH]c1=O | -2% | 7% | nt | 2% | nt
CCCN1C(=O)/C(=C/c2ccc3c(c2)OCO3)NC1=S | 1% | -19% | ? | -11% | 8.9µM*
O=C(CSc1ncc(CO)n1Cc1ccccc1)Nc1ccc(C(F)(F)F)cc1 | 5% | 23µM* | nt | 15µM* | nt
O=C(NCc1ccc2c(c1)OCO2)c1ccc2c(c1)N(Cc1c(F)cccc1Cl)C(=O)CS2 | 3% | 23µM* | ? | ? | 21%
CCCc1cc2c(cc1N(C)S(=O)(=O)c1ccccc1)OCO2 | nt | 3.7µM* | nt | 3.7µM* | nt
CCNC(=O)c1c(NC(=O)c2nc(S(=O)(=O)CC)ncc2Cl)sc2c1CCCC2 | 6% | 0.73µM* | nt | -112% | nt
CCN(CC)CCNC(=O)c1cc2c(=O)n(CC)c3ccccc3c2s1 | nt | 18µM* | 2% | ? | 7%
O=C(Nc1ccc(F)cc1F)NC1CCN(Cc2c(F)cccc2Cl)CC1 | -2% | 21µM* | -14% | ? | 24%
CCOC(=O)c1c(C)[nH]c(C(=O)OC(C)C(=O)Nc2ccc(C)cc2)c1C (centres undefined) | nt | -23% | nt | -27% | nt
CC(=O)NC1=NN(C(C)=O)C(c2ccc(F)cc2)S1 (centres undefined) | 5% | -33% | 27% | 2.6µM* | 13%
O=C(NCc1ccc(/C=N\NC(=O)C(=O)Nc2ccccc2Br)o1)C(=O)Nc1ccccc1 | -10% | ? | ? | -5% | 11µM*
O=C(CC(O)(c1ccccc1)C(F)(F)C(F)F)c1cccs1 (centres undefined) | 6% | -10% | 27% | -9% | 22%
C[C@@H]1CN([C@@H](C)CO)C(=O)c2cccc(NC(=O)C3CCCCC3)c2O[C@@H]1CN(C)Cc1ccc(Cl)c(Cl)c1 | 3% | 21µM* | nt | 10µM* | nt
COc1ccccc1/C=C/C(=O)Nc1nc2n(n1)C(c1ccc(F)cc1)C=C(c1ccccc1)N2 (centres undefined) | 9% | 4.6µM* | nt | 10µM* | nt
COC(=O)c1sc(NC(=O)c2cc(-c3ccccc3)nc3ccccc23)c(C#N)c1C | 1% | 7.3µM* | -14% | 8.2µM* | 16%
Cc1cccc(N(CC(=O)NCc2ccc(F)cc2)C(=O)c2csnn2)c1C | -5% | ? | -21% | -10% | 5%
COC(=O)c1ccc(CSC2=NC[C@@H]3[C@@H]4C(=O)N(C)C(=O)[C@@H]4[C@](Cc4ccccc4)(C(=O)OC)N23)cc1 | 0%[56.1 µM] | ? | nt | 16µM* | nt
Cc1ccc(C)c2[nH]c(=O)c(CN(Cc3ccc4c(c3)OCO4)Cc3nnnn3Cc3ccco3)cc12 | 4% | ? | -2% | ? | ?
C/C(=N\NC(N)=S)C1(C)CCCCC1 | 5% | 13µM* | 8.9µM* | ? | 3.5µM*
C/C(=N\NC(=O)CCCNc1ccccc1)c1ccncc1 | 7% | -21% | 14% | 2% | -28%
COc1ccc(Nc2ncc3c(n2)CCN(Cc2ccccc2C)C3)c(OC)c1 | 9% | 10µM* | nt | ? | nt
COc1ccc(-n2c(-c3cc(-c4ccccc4)sc3N)n[nH]c2=S)cc1 | nt | 16µM* | ? | ? | 2.5µM*
O=C(Nc1ccc(Cl)cc1)N1CCC(c2nc(-c3ccc(F)cc3)no2)CC1 | -3% | 11µM* | ? | 10µM* | ?
N#CCCn1cc(C(=O)Nc2ccccn2)c(-c2ccccc2)n1 | nt | 1% | -5% | 0% | 19%
SMILES | TDP1 inh | DT40 TDP1 no CPT | Gal4-VP16 FLuc | DT40 TDP1 CPT | RORgamma inh
COc1ccc(N(C(=O)c2cccc([N+](=O)[O-])c2)S(=O)(=O)c2ccc3c(c2)n(C)c(=O)n3C)cc1 | 8% | -24% | ? | ? | ?
COc1ccc(CN2CCNC(=O)C2CC(=O)N(C)Cc2ccon2)cc1OC (centres undefined) | 4% | 11% | -23% | -1% | 23%
O=C(c1ccc(CS(=O)(=O)c2ccccc2)o1)N1CCOCC1 | -4% | -2% | 3% | 5% | -1%
O=C(C1CC1)N1CCc2cc(Br)cc(S(=O)(=O)Nc3ccc(C(F)(F)F)cc3)c21 | 6% | 16µM* | nt | 18µM* | nt
CCOC(=O)CCCNC(=O)COC(=O)CCC(=O)c1ccc(F)cc1 | 2% | -17% | 1% | -3% | 5%
COC(=O)C(NC(C)=O)(Nc1nc2ccc(C)cc2s1)C(F)(F)F (centres undefined) | 1% | -20% | 3% | -6% | 8%
CCc1ccc(NC(=O)c2ccc(F)c(S(=O)(=O)N(CC)c3ccccc3)c2)cc1 | 1% | 8.2µM* | -3% | ? | 20%
CC(=O)c1ccc(N2CCN(S(=O)(=O)c3ccc4c5c3CC(=O)N5CC(C)S4)CC2)cc1 (centres undefined) | 6% | 21µM* | -10% | 21µM* | 6%
O=c1nc2c(-c3ccc(F)cc3Cl)n[nH]n2c2ccccc12 | 0% | 2% | nt | -26% | nt
Cc1cc(C)cc(NC(=O)CCc2c(C)nn(-c3ccc(N4CCCCC4)nn3)c2C)c1 | 2% | ? | ? | ? | -31%
NS(=O)(=O)c1ccc(NC(=O)COc2ccc(C(=O)c3ccc(F)cc3)cc2)cc1 | nt | 12µM* | -24% | ? | 14%
Cc1cccc(/C=N/NC(=O)c2cc(-c3cccnc3)nc3ccccc23)c1 | -1% | -3% | -15% | 0% | ?
Cc1cc(C)cc(NS(=O)(=O)c2ccc3c(c2)CCCN3C(=O)C2CCC2)c1 | -2% | 21µM* | nt | 23µM* | nt
Cc1ccc(OCC(=O)N(Cc2ccc(Cl)cc2)Cc2ccco2)cc1C | 5% | 21µM* | nt | ? | nt
O=C(O)CC(NC(=O)C(c1ccccc1)c1ccccc1)c1cccc([N+](=O)[O-])c1 (centres undefined) | 0% | 1% | -2% | 7% | -10%
CN(C)CCN1C(=O)C(O)=C(C(=O)c2cc3ccccc3o2)C1c1ccc(N(C)C)cc1 (centres undefined) | 0% | -8% | 23% | 3% | 25%
O=C1C=CN2CCOCC2C1 (centres undefined) | 1% | -3% | nt | 5% | nt
Cc1ccc(SCC(Cc2ccccc2)N2CCN(CC(C)C)CCC2=O)cc1 (centres undefined) | 8% | nt | -6% | nt | 0%
Cc1cc(SCC(=O)OCC(=O)N2CCN(C(=O)c3ccco3)CC2)c(C)cc1Br | 9% | -18% | ? | -18% | 15%
Cc1ccc(/C=c2\sc3nc(-c4ccco4)nn3c2=O)o1 | -4% | 23µM* | ? | -73% | ?
CN1CCN(NC(=O)c2cc(-c3cccc(Cl)c3)nc3ccccc23)CC1 | -1% | 10µM* | -26% | 12µM* | ?
N#C/C(=C\c1cc(Cl)cc(Cl)c1)c1cccnc1 | 6% | -14%[92.5 µM] | nt | 2%[92.5 µM] | nt
CN(CC(=O)Nc1ccc(F)cc1)C(=O)c1ccc(-c2ccc(F)cc2)o1 | nt | 21µM* | nt | ? | nt
COc1cc(/C=C(\C#N)c2ccccn2)ccc1OCC(=O)Nc1cccc(C(F)(F)F)c1 | 4% | -2% | ? | 1% | 16%
CCCCCCCCN1C(=O)[C@H](CC(=O)NCC23CC4CC(CC(C4)C2)C3)C[C@@]2(C(=O)OC)CC(C)(C)CC=C12 | nt | ? | nt | 4% | nt
